# Reference: PubChem BioAssay (NCATS)
# Several values for one entry are separate records, joined by “and”; a condition that tells them apart may be missing. Identical values can stand only once. Inconclusive results are not listed. Activity calls are given as the source filed them. Unless noted, the call rests on the fitted dose curve; in most records, active means well fitted curve in the direction sought with a large enough effect; inconclusive means small, poorly fitted or top-dose-only effect, or another doubt; inactive means no such curve, though single readings can be large; an effect the other way counts as inactive or inconclusive.
# Assays:
# [1] = biological target: Lysosomal acid glucosylceramidase (Homo sapiens) (UniProt P04062); assay: Glucocerebrosidase-p2 (AID 348; in the data active means potency below about 10 µM; further: potency means the concentration at half of the fitted maximal effect); settings: purified GBA, blue fluorogenic substrate, 40 min
# Procedure, shortened: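 Compounds titrated from 0.6 nM upwards against 0.2 nM enzyme in pH 5.9 citric acid/KH2PO4, taurocholate, tween-20; blue fluorogenic substrate 80 uM, 40 min room temperature, stopped and read Ex 365/Em 440 for AC50.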
# [2] = AP1 Signaling Pathway (AID 357; active means well fitted curve in either direction with a large enough effect, not every such curve was filed as active;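 further: ME-180 reporter cells stimulated with EGF at its EC50 level; on the % scale 0 is the no-effect control and ±100 the full control effect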)
# Procedure, shortened: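 Cells are seeded overnight, exposed to compound titrations and an EC50 level of EGF for 5 hours at 37 °C, then loaded with CCF4 dye for 2.5 hours. Beta-lactamase activity under the AP-1 element is read as a blue/green ratio.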
# [3] = Stat Signaling Pathway (AID 446; active means well fitted curve in either direction with a large enough effect, not every such curve was filed as active;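 further: ME-180 cervical cancer cells given 40 pM IL-6 alongside compound; SIE-controlled beta-lactamase reporter measured as 460/530 nm FRET emission ratio; on the % scale 0 is the no-effect control and ±100 the full control effect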)
# Procedure, shortened: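 Screening format detects activators and inhibitors alike: ME-180 SIE-bla cells stimulated at 40 pM IL-6 for 5 hrs with compound, then dual-emission beta-lactamase read at 405 nm excitation.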
# [4] = biological target: Glucocorticoid receptor (Homo sapiens) (UniProt P04150); assay: GR-EFC Redistribution (AID 451; calls by dose curve; further: potency means the concentration at half of the fitted maximal effect); settings: CHO-K1 GR-EFC translocation, beta-gal luminescence, 2 h
# Sequence of Glucocorticoid receptor (Homo sapiens) (P04150 whole entry, looked up, the tested form may be a part): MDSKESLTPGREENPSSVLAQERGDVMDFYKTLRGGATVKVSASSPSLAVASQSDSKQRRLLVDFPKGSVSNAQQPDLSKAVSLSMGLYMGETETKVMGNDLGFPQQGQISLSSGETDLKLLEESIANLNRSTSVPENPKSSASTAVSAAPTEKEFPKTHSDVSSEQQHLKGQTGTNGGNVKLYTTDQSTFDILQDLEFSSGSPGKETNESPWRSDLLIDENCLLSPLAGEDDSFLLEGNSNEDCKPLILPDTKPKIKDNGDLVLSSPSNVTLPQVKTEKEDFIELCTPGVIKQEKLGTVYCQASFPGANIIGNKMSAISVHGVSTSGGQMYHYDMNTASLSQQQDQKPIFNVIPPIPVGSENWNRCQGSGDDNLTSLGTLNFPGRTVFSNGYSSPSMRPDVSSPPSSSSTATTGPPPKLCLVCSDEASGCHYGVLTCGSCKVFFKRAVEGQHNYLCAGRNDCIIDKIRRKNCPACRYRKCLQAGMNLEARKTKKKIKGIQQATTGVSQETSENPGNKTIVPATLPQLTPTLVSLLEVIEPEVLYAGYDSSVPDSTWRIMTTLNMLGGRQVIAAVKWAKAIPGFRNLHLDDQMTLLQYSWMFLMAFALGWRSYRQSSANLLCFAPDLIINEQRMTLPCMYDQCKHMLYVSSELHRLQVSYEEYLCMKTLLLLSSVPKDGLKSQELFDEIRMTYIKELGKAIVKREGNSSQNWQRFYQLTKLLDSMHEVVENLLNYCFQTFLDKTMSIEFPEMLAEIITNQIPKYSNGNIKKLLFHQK
# Procedure, shortened: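 CHO-K1 cells stably expressing nuclear-localized β-gal enzyme acceptor and GR fused C-terminally to the enzyme donor fragment; ligand-driven nuclear translocation restores β-gal by complementation. Compounds titrated up to 46 uM final, 2 h at 37 °C; luminescence read.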
# [5] = biological target: Mitogen-activated protein kinase 10 (Mus musculus) (UniProt Q61831); assay: JNK3 AlphaScreen Assay (AID 530; active means well fitted curve in either direction with a large enough effect, not every such curve was filed as active;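 further: kinase came from lysate of stimulated human HepG2 cells; signal reports phosphorylation of biotinylated GST-cJun 1-79 at Ser73 with 10 µM ATP; on the % scale 0 is the no-effect control and ±100 the full control effect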)
# Procedure, shortened: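 Inhibitors reduce antibody binding to phosphorylated biotin-cJun, lowering AlphaScreen luminescence. Lysates from HepG2 cells pre-activated by IL-1beta plus TNF-alpha supplied JNK3; compounds were titrated.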
# [6] = biological target: 3',5'-cyclic-AMP phosphodiesterase 4B (Homo sapiens) (UniProt Q07343); assay: qHTS Assay for Inhibitors of PDE-IV (AID 607; active means well fitted activation curve with a large enough effect in the main read-out, with a control signal flat, not every such curve was filed as active; further: % of control where 0% means no effect)
# Sequence of 3',5'-cyclic-AMP phosphodiesterase 4B (Homo sapiens) (Q07343 whole entry, looked up): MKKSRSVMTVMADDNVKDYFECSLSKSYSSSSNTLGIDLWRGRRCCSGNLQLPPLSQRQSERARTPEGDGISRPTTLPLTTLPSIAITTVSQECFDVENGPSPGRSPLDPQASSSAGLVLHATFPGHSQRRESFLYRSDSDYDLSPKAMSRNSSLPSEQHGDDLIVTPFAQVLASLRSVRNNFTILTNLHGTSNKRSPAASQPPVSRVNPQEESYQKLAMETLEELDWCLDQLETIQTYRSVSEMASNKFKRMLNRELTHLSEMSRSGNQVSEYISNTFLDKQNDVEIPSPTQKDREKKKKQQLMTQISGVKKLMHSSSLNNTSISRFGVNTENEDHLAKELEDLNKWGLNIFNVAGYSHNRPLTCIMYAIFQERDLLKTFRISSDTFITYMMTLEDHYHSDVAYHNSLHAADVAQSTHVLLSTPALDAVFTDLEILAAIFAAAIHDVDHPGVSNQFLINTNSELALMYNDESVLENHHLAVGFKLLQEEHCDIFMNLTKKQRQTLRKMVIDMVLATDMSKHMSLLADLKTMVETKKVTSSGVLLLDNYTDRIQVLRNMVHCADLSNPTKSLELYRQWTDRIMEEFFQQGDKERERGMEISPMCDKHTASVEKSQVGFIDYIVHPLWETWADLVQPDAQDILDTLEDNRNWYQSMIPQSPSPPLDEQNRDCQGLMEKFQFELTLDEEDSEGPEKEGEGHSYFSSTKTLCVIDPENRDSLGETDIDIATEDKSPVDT
# Procedure, shortened: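 The readout is membrane depolarisation from a cAMP-sensing CNG channel, detected with a potential dye at ex 535/em 590. Cells were HEK293-derived (endogenous PDE-IV) at 1000 cells/well, titrated up to 22.9 uM final.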
# [7] = qHTS Assay for Lipid Storage Modulators (AID 1519; calls by dose curve); settings: Drosophila S3 cells, BODIPY lipid droplet/cell ratio, laser cytometry, cells loaded with oleic acid
# Procedure, shortened: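 Cells seeded at 5,000 per well were treated with compounds over a concentration series and loaded with oleic acid (400 uM, as added). Lipid droplet fluorescence (488 nm excitation, 500-530 nm channel) was read by laser-scanning cytometry and normalized to 20 uM Triacsin C.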
# [8] = biological target: Cytochrome P450 3A4 (Homo sapiens) (UniProt P08684); assay: qHTS Assay for Inhibitors and Substrates of Cytochrome P450 3A4 (AID 884); further: nearly all actives have a fitted effect of over 50% in size; further: potency means the concentration at half of the fitted maximal effect
# Sequence of Cytochrome P450 3A4 (Homo sapiens) (P08684 whole entry, looked up): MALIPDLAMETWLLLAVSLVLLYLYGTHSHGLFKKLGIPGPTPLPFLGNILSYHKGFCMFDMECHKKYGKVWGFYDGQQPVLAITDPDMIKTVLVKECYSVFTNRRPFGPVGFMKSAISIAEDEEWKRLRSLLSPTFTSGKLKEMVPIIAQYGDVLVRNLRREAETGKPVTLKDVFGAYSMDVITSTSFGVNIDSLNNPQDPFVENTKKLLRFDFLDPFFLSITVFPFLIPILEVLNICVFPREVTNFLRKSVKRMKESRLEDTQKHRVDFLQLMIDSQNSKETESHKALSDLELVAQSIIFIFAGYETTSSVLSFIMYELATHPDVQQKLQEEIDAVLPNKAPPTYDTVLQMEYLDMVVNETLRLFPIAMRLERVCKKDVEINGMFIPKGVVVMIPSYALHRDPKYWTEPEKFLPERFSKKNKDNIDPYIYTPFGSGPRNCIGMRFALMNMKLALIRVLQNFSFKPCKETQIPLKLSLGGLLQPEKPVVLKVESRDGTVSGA
# Procedure, shortened: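 20 nM human CYP3A4 with 25 uM Luciferin-PPXE (at KM) in 200 mM KPO4, preincubated 10 min with compound; NADPH regeneration started a 60 min RT reaction. Luciferin detected by luminescence, normalized to 57 uM ketoconazole as full inhibition.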
# [9] = biological target: Cytochrome P450 3A4 (Homo sapiens) (UniProt P08684); assay: qHTS Assay for Activators of Cytochrome P450 3A4 (AID 885); further: nearly all actives have a fitted effect of over 65% in size
# Procedure, shortened: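 Steps: enzyme/substrate mix dispensed; compound added, 10 min RT; NADPH regeneration solution added, 60 min RT; luciferin detection buffer stops reaction; 20 min later luminescence measured.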
# [10] = Confirmation and Secondary Assay for Modulators of Hemoglobin Beta Chain Splicing at IVS2 654 locus (AID 910);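 further: per-well total GFP intensity by laser scanning cytometry after 2-day treatment; % of control where 0% means no effect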
# Procedure, shortened: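 HeLa cells stably carrying EGFP interrupted by mutant beta-globin IVS2-654 intron (CMV-driven) were treated with compound for 2 days at 37C; corrected splicing was scored as total peak GFP intensity per well (488 nm excitation, 500-520 nm emission).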
# [11] = Confirmation and Secondary Assay for Modulators of Hemoglobin Beta Chain Splicing at IVS2 705 locus (AID 930);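 further: HeLa cells stably expressing the EGFP-705 splicing reporter; GFP fluorescence per well restored by corrected splicing of the IVS2-705 intron in EGFP; % of control where 0% means no effect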
# Procedure, shortened: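 Fluorescence gain (488 nm laser, 500-520 nm PMT) reflects restored correct splicing of a mutant IVS2-705 intron inside EGFP in stably transfected HeLa cells after 2-day compound treatment.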
# [12] = biological target: Ubiquitin carboxyl-terminal hydrolase 1 (Homo sapiens) (UniProt O94782); assay: Inhibitors of USP1/UAF1: Pilot qHTS (AID 504865);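 further: rhodamine fluorescence freed from ubiquitin-rhodamine substrate followed over time; top concentration of the series differs between compounds; on the % scale 0 is the no-effect control and ±100 the full control effect; nearly all actives have a fitted effect of over 35% in size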
# Sequence of Ubiquitin carboxyl-terminal hydrolase 1 (Homo sapiens) (O94782 whole entry, looked up): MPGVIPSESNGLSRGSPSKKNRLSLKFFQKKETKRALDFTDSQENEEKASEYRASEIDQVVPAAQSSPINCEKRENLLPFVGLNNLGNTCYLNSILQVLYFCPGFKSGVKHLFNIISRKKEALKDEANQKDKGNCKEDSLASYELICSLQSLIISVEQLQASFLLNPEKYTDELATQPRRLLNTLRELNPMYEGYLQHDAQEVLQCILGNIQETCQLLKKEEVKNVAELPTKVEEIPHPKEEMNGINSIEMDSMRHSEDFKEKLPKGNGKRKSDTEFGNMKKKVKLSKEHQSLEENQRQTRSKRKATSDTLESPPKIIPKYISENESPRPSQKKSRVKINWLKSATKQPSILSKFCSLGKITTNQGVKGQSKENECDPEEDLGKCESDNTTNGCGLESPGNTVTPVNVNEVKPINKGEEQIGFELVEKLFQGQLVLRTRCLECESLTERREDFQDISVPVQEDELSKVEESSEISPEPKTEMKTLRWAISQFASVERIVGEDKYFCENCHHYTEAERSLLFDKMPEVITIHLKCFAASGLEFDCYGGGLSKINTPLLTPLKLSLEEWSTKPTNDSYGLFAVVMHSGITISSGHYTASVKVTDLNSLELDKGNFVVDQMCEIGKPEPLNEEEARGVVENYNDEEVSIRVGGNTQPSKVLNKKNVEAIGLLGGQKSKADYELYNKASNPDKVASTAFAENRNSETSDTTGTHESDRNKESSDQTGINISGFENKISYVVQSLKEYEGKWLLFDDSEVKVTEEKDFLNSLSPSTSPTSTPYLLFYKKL
# Procedure, shortened: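 Kinetic fluorescence assay: 1nM USP1/UAF1, 15 min compound preincubation, then 150nM Ub-Rho; 480/540 nm.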
# [13] = biological target: Voltage-gated inwardly rectifying potassium channel KCNH2 (Homo sapiens) (UniProt Q12809); assay: qHTS Assay for Small Molecule Inhibitors of the Human hERG Channel Activity (AID 588834);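 further: lower thallium flux fluorescence means stronger hERG block; nearly all actives have a fitted effect of over 50% in size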; further: potency means the concentration at half of the fitted maximal effect
# Sequence of Voltage-gated inwardly rectifying potassium channel KCNH2 (Homo sapiens) (Q12809 whole entry, looked up): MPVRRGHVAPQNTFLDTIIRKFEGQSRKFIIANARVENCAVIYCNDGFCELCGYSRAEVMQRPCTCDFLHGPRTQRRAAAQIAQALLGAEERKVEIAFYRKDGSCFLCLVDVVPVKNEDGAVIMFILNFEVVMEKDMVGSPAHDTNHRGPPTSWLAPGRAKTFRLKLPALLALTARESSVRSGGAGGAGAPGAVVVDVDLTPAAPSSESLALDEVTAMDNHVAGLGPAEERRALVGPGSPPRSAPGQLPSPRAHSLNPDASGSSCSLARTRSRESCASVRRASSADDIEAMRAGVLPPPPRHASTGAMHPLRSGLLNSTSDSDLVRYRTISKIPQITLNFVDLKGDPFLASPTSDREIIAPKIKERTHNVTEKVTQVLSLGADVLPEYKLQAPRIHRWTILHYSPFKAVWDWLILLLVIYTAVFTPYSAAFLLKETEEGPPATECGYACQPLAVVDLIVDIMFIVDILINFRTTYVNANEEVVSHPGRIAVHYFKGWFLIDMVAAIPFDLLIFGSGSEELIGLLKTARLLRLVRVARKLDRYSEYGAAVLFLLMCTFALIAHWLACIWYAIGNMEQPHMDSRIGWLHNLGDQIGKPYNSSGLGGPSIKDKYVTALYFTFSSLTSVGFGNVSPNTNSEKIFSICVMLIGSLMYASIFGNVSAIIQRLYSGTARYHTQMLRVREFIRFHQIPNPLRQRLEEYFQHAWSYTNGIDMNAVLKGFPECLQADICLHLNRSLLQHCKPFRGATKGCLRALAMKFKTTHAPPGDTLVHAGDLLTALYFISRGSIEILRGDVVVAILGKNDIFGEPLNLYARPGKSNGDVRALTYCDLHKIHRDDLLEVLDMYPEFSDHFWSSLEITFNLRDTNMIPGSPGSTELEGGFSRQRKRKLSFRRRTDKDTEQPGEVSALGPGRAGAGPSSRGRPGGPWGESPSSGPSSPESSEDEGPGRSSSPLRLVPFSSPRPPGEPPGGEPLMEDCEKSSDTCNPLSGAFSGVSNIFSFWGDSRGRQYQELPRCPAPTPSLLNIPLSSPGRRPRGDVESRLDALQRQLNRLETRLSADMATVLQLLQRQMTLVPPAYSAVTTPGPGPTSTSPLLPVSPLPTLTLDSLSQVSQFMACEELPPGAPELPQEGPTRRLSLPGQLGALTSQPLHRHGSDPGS
# Procedure, shortened: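 Measured: FluxOR fluorescence after thallium stimulation in U2OS cells transduced with hERG by baculovirus. Compounds pre-incubated around 10 min; medium Opti-MEM with 2% FCS. AC50 from Hill equation.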
# [14] = biological target: ATP-dependent DNA helicase Q1 (Homo sapiens) (UniProt P46063); assay: qHTS Validation Assay for Inhibitors of RecQ-Like Dna Helicase 1 (RECQ1) (AID 2353);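 further: plate controls were DMSO vehicle for no effect and enzyme-free control for full effect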
# Sequence of ATP-dependent DNA helicase Q1 (Homo sapiens) (P46063 whole entry, looked up): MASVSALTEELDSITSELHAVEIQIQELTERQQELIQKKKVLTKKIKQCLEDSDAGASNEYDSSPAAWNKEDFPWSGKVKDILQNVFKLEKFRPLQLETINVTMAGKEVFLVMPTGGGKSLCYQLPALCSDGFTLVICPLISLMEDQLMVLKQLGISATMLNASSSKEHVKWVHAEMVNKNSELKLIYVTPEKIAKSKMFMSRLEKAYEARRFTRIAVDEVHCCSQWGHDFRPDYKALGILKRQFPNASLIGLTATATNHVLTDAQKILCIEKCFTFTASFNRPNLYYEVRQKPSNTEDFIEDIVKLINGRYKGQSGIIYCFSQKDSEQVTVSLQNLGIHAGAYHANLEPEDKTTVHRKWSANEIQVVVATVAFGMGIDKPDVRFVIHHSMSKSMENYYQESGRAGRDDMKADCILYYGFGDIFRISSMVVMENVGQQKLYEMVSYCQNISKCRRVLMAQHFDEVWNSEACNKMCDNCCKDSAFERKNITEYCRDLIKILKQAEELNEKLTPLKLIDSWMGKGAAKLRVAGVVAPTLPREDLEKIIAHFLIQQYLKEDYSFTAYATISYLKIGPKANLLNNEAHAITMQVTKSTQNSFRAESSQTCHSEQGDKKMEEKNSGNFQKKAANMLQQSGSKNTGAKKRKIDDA
# Procedure, shortened: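 50 nM RECQ1T1 preincubated 15 min with compound in Tris pH 8.0 buffer with MgCl2, DTT, Tween-20 and 2.5 ug/ml poly(dI-dC); started with 200 nM TAMRA/BHQ-2 forked duplex and 2 mM ATP. Unwinding read as fluorescence (525/598 nm), two reads 2 h apart.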
# [15] = biological target: DNA repair nuclease/redox regulator APEX1 (Homo sapiens) (UniProt P27695); assay: qHTS Validation Assay for Inhibitors of the Human Apurinic/apyrimidinic Endonuclease 1 (APE1) (AID 1705;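 further: TAMRA fluorescence gain over two minutes as APE1 cuts a quenched THF abasic duplex; on the % scale 0 is the no-effect control and ±100 the full control effect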)
# Sequence of DNA repair nuclease/redox regulator APEX1 (Homo sapiens) (P27695 whole entry, looked up): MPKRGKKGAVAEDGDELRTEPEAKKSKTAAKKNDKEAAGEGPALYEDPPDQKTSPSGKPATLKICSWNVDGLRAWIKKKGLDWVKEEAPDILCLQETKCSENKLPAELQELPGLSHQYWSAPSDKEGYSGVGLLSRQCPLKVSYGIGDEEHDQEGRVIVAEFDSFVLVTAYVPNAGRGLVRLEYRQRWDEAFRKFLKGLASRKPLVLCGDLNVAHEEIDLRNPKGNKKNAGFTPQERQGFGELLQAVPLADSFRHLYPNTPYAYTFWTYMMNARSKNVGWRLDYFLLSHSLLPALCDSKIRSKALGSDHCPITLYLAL
# Procedure, shortened: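 Endonuclease activity of human APE1 is followed as dequenching when the enzyme incises a tetrahydrofuran abasic site in a short duplex labelled 5'-TAMRA/3'-BHQ-2 (50 nM final), after 15 min enzyme–compound preincubation at room temperature.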
# [16] = qHTS profiling for inhibitors of Plasmodium falciparum proliferation (AID 504749);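 further: 0% = DMSO vehicle and full inhibition = artemisinin control; nearly all actives have a fitted effect of over 60% in size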; settings: P. falciparum in erythrocytes, SYBR Green DNA, 72 h, at 28.7 µM (top of the series)
# Procedure, shortened: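 Parasite proliferation within erythrocytes, 72 h exposure. Endpoint: SYBR Green I fluorescence after overnight lysis at room temperature. Controls: 0.29 uM artemisinin, DMSO.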
# [17] = biological target: Cytochrome P450 1A2 (Homo sapiens) (UniProt P05177); assay: p450-cyp1a2 (AID 410; calls by dose curve; further: potency means the concentration at half of the fitted maximal effect)
# Procedure, shortened: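 Luminescent readout of luciferin formed from Luciferin-ME by human CYP1A2; data normalized against complete inhibition by 57 uM furafylline. Enzyme 20nM, substrate 100uM at Km, 100mM KPO4 buffer, 60 min reaction at room temperature.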
# [18] = NFAT Signaling Pathway (AID 444; active means well fitted curve in either direction with a large enough effect, not every such curve was filed as active); settings: Jurkat NFAT-bla M1, carbachol, beta-lactamase ratio, 5 h
# Procedure, shortened: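 Jurkat cells carrying an NFAT-driven β-lactamase reporter and co-transfected muscarinic M1 receptor were treated with compound plus carbachol (1 uM final, an EC50 level) for 5 h at 37 °C. CCF4 loading followed for 1 h at RT; 460/530 nm ratio gave %activity.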
# [19] = biological target: Glucocorticoid receptor (Homo sapiens) (UniProt P04150); assay: GR-GFP Redistribution (AID 450;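 active means compounds whose dose series gives a full or clear partial fitted curve of increased nuclear translocation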; further: potency means the concentration at half of the fitted maximal effect); settings: U2OS GR-GFP nuclear translocation, laser cytometry, 2 h
# [20] = measured here: cell count channel max response
# [21] = measured here: lipid channel max response
smiles,measurement,setting,value
CC(C)CN1CC2(CCN(C(=O)c3ccncc3)CC2)C1,Potency,[1],> 11.4 µM (inactive)
same,outcome,[2],inactive
same,outcome,[3],inactive
same,Potency,[4],> 46 µM (inactive)
same,outcome,[5],inactive
same,Potency,[6],inactive
same,"activity change, negative = inhibition",[7]; at 57.5 µM (top of the series),-1.63% (inactive)
same,max response,[7]; [20],11.7%
same,max response,[7]; [21],11.8%
COc1cc2c(cc1O)CC1c3c(cc(O)c(OC)c3-2)CCN1C (stereo not given),Potency,[8],25.1 µM (active)
same,Potency,[9],inactive
same,Potency,[10],inactive
same,Potency,[11],inactive
same,"activity change, negative = inhibition",[7]; at 57.5 µM (top of the series),9.81% (inactive)
same,max response,[7]; [20],24.1%
same,max response,[7]; [21],38.2%
CCc1cccc(CC)c1N(COC)C(=O)CCl,Potency,[8],inactive
same,Potency,[10],inactive
same,"activity change, negative = inhibition",[7]; at 57.5 µM (top of the series),1.98% (inactive)
same,max response,[7]; [20],-0.808%
same,max response,[7]; [21],0.291%
same,Potency,[12],inactive
same,Potency,[13],inactive
CCC(CO)NC(=O)[C@@H]1C=C2c3cccc4[nH]cc(c34)C[C@H]2N(C)C1 (stereo not given in full),"activity change, negative = inhibition",[7]; at 57.5 µM (top of the series),0.713% (inactive)
same,max response,[7]; [20],-10.2%
same,max response,[7]; [21],-11.2%
same,outcome,[14],inactive
same,Potency,[13],inactive
CC1Cc2cc3c(cc2C(c2ccc(N)cc2)=NN1)OCO3 (stereo not given),"activity change, negative = inhibition",[7]; at 57.5 µM (top of the series),1.87% (inactive)
same,max response,[7]; [20],56.1%
same,max response,[7]; [21],60.1%
same,Potency,[15],inactive
same,outcome,[14],inactive
CC(C)NC(=O)N1CCC2(CCNCC2)CC1,Potency,[1],> 11.4 µM (inactive)
same,outcome,[2],inactive
same,outcome,[3],inactive
same,outcome,[5],inactive
same,Potency,[6],inactive
same,"activity change, negative = inhibition",[7]; at 57.5 µM (top of the series),4% (inactive)
same,max response,[7]; [20],1.41%
same,max response,[7]; [21],7.12%
ClC1=C(Cl)C2(Cl)C3C4CC(C5OC45)C3C1(Cl)C2(Cl)Cl (stereo not given),outcome,[5],inactive
same,Potency,[10],inactive
same,"activity change, negative = inhibition",[7]; at 57.5 µM (top of the series),3.37% (inactive)
same,max response,[7]; [20],8.98%
same,max response,[7]; [21],15.6%
same,Potency,[13],35.5 µM (active)
same,"activity, negative = inhibition",[16]; parasite line A,-12.8% (inactive)
same,"activity, negative = inhibition",[16]; parasite line B,-9.6% (inactive)
C/C=C/c1ccc2c(c1)OCO2,outcome,[5],inactive
same,Potency,[9],inactive
same,Potency,[10],inactive
same,Potency,[11],inactive
same,"activity change, negative = inhibition",[7]; at 57.5 µM (top of the series),7.07% (inactive)
same,max response,[7]; [20],10.4%
same,max response,[7]; [21],20.9%
same,Potency,[13],inactive
CCN(CC)C(=O)N[C@@H]1C[C@@H]2c3cccc4[nH]cc(c34)C[C@H]2N(C)C1,"activity change, negative = inhibition",[7]; at 57.5 µM (top of the series),-3.98% (inactive)
same,max response,[7]; [20],28.2%
same,max response,[7]; [21],24%
same,Potency,[15],inactive
same,outcome,[14],inactive
same,Potency,[12],inactive
CNC(=O)O/N=C/C(C)(C)SC,outcome,[5],inactive
same,Potency,[10],inactive
same,Potency,[11],inactive
same,"activity change, negative = inhibition",[7]; at 57.5 µM (top of the series),7.39% (inactive)
same,max response,[7]; [20],14.3%
same,max response,[7]; [21],23.9%
same,Potency,[12],inactive
same,Potency,[13],inactive
CN1CCc2cc3c(cc2[C@@H]1[C@@H]1OC(=O)c2c1ccc1c2OCO1)OCO3,outcome,[2],inactive
same,Potency,[17],15.8 µM (active)
same,"activity change, negative = inhibition",[18]; at 17.2 µM (top of the series),4.41% (inactive)
same,"activity change, negative = inhibition",[18]; at 38 µM (top of the series),-4.78% (inactive)
same,outcome,[3],inactive
same,Potency,[19],> 46 µM (inactive) and > 20.6 µM (inactive)
same,Potency,[4],> 46 µM (inactive) and > 20.6 µM (inactive)
same,outcome,[5],inactive
same,Potency,[6],inactive
same,Potency,[8],0.794 µM (active)
same,Potency,[9],inactive
same,"activity change, negative = inhibition",[7]; at 25.7 µM (top of the series),-1.13% (inactive)
same,max response,[7]; [20],-3.68%
same,max response,[7]; [21],-5.44%
